Screening results from PubChem.
The list is not random: actives were taken first. Their share in the collection is about 2.8%.
Shn3 3UTR inh: inhibitors of Schnurri-3 3'UTR reporter in osteoblasts | inhibition, % at 12.5 µM | AID 588674 | Clone20 osteoblast Shn3 3'UTR firefly luciferase, 24 h | 360,000 tested, 0.52% active;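 active = mean inhibition of at least 75% with every replicate also reaching 75%; inconclusive = mean inhibition at least 75% but some replicate below; inactive = mean inhibition below 75%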;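 note: 0% = median of neutral control wells and 100% = pilot-screen positive control compound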
PAX8 reporter: lowers PAX8-driven luciferase in RMG-I cells | RMG-I TPO-luciferase reporter, SteadyGlo, 24 h | inhibition, % at 12.6 µM | 360,000 tested, 1.2% active;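 active = mean replicate inhibition at least 60% with every replicate also reaching 60%; inconclusive = only one of the two criteria is met; inactive = mean below 60% and not all replicates reaching 60%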;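 note: luciferase light reporting Pax8 driven TPO promoter activity; plate controls were median of neutral control wells for no effect and mitoxantrone controls for full effect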
HIF-2a block: HIF-2a inhibition; inhibition, % at 18.8 µM; 786-0 RCC cells HIF-2a reporter, luciferase luminescence, overnight; 360,000 tested, 0.72% active;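 active = inhibition of the luminescence signal of 40% or more relative to plate controls, in a single-dose primary screen at 18.75 µM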
EBV LMP1 NFkB: inhibitors of Epstein-Barr LMP1-induced NF-kappaB reporter | LMP1-induced NF-kappaB luciferase reporter cells, luminescence | inhibition, % at 12.5 µM | 350,000 tested, 0.69% active | AID 504558; in the data active = inhibition above about 41%; inconclusive = no clear call, values can overlap the other calls;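 note: 0% = neutral control wells and 100% = reference inhibitor control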
Peg3 prom inh: reduces Peg3 promoter-driven luciferase expression in HeLa; inhibition, % at 20 µM; AID 588405; HeLa PEG-Prom luciferase reporter, luminescence, overnight; 360,000 tested, 1.7% active;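 active = inhibition of at least 50% at 20 µM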
TRPM1 prom inh: reduces MITF-dependent TRPM1 promoter luciferase signal | SK-MEL-5 TRPM1 promoter luciferase, 24 h | inhibition, % at 12.5 µM | 330,000 tested, 0.83% active | AID 488899;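 active = mean inhibition across replicates of 60% or more, whatever share of single replicates reaches that level; inconclusive = some that reach 60%, reason not given; inactive = mean inhibition across replicates below 60%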
An asterisk follows results filed as active.

`CCCCc1ccc(NC(=O)N2CCN(c3cc(C)nc4ccccc34)CC2)c(C)c1` gave Shn3 3UTR inh 40, HIF-2a block 15, EBV LMP1 NFkB 4, Peg3 prom inh 60* and TRPM1 prom inh 18.
For Cc1c(CCOC(=O)C23CC4CC(CC(C4)C2)C3)sc[n+]1CC#N the results were Shn3 3UTR inh 77, PAX8 reporter 29, HIF-2a block 1, EBV LMP1 NFkB -3, Peg3 prom inh 51* and TRPM1 prom inh 20.
Screening COc1ccccc1S(=O)(=O)N1CC[C@H]2[C@@H](CO)N(C)c3ccc(-c4ccc(C#N)cc4)cc3[C@H]21 returned PAX8 reporter 107*.
Screening O=C(N/N=C/c1cccnc1)c1ccccc1 returned Shn3 3UTR inh 0, PAX8 reporter -33, HIF-2a block -49, EBV LMP1 NFkB -4, Peg3 prom inh -49 and TRPM1 prom inh -17.
For C[C@@H]1CCCCO[C@@H](CN(C)C(=O)Nc2ccccc2)[C@H](C)CN([C@@H](C)CO)C(=O)c2cc(NC(=O)C3CCCCC3)ccc2O1 the results were PAX8 reporter -9.
Screening CO[C@@H]1CN(C)C(=O)c2cc(NC(=O)Nc3ccccc3)ccc2OC[C@H](C)N(C(=O)CC2CC2)C[C@@H]1C returned PAX8 reporter 22.
Screening Cc1cccc(NC(=O)CCc2ccc(N3C(N)=NC(N)=NC3(C)C)cc2)c1 returned Shn3 3UTR inh 2, PAX8 reporter 65*, HIF-2a block 20, EBV LMP1 NFkB 1 and Peg3 prom inh 9.
Screening Cc1noc(C)c1NC(=O)N(C)C[C@H]1OCCCC[C@@H](C)Oc2ccc(NS(=O)(=O)c3ccc(F)cc3)cc2C(=O)N([C@H](C)CO)C[C@@H]1C returned PAX8 reporter -18.
`O=C(C[C@H]1C[C@@H]2c3cc(NC(=O)c4ccc5c(c4)OCO5)ccc3O[C@@H]2[C@@H](CO)O1)NCCc1ccccc1` gave PAX8 reporter -16.
Screening COc1cc2c(cc1OC)C(c1ccc(-c3ccccc3Cl)o1)=NCC2 returned Shn3 3UTR inh 65, HIF-2a block -16, EBV LMP1 NFkB 51*, Peg3 prom inh -93 and TRPM1 prom inh 10.
CO[C@@H]1CN(C)C(=O)c2cc(NS(=O)(=O)CC(F)(F)F)ccc2OC[C@H](C)N(CCC(F)(F)F)C[C@H]1C was read as PAX8 reporter -1.
For COc1ccc(N2C(=O)CC(Sc3nnnn3-c3ccc(F)cc3)C2=O)cc1 (centres undefined) the results were Shn3 3UTR inh 73, PAX8 reporter 95*, HIF-2a block 0, EBV LMP1 NFkB 6, Peg3 prom inh 114* and TRPM1 prom inh 22.
For C[C@@H]1CN([C@H](C)CO)C(=O)c2c(c3ccccc3n2C)-c2ccccc2CO[C@@H]1CN(C)S(=O)(=O)c1ccc(C(F)(F)F)cc1 the results were PAX8 reporter 93*.
Screening COC(=O)c1c(NC(=O)C(Cl)Cl)sc2c1C(C(=O)OC)CC2 (centres undefined) returned Shn3 3UTR inh -7, PAX8 reporter 64*, HIF-2a block 19, EBV LMP1 NFkB -27, Peg3 prom inh 81* and TRPM1 prom inh inconclusive.
For Cc1ccccc1S(=O)(=O)N1CCCCN2[C@H](C1)[C@H](c1ccc(-c3ccccc3)cc1)[C@@H]2CO the results were PAX8 reporter 10.
`C[C@@H]1CCCCO[C@@H](CN(C)C(=O)Nc2ccc(C(F)(F)F)cc2)[C@@H](C)CN([C@H](C)CO)C(=O)c2cc(NC(=O)C3CCCCC3)ccc2O1` gave PAX8 reporter -17.
For CCOc1cccc(CNc2nnnn2C)c1 the results were Shn3 3UTR inh 19, PAX8 reporter 1, HIF-2a block 14, EBV LMP1 NFkB 79*, Peg3 prom inh -5 and TRPM1 prom inh 5.
`COc1cccc(O)c1CN1CCC(C(=O)Nc2ccc(-c3cccc(C)c3)cc2)CC1` gave Shn3 3UTR inh 11, PAX8 reporter 32, HIF-2a block -4, EBV LMP1 NFkB -13, Peg3 prom inh 106* and TRPM1 prom inh 34.
`O=[N+]([O-])c1c(Nc2ccc(O)cc2)cc(Cl)c2nonc12` gave Shn3 3UTR inh 95*, PAX8 reporter 113*, HIF-2a block 95*, EBV LMP1 NFkB 13, Peg3 prom inh 103* and TRPM1 prom inh 96*.
For COc1ccc(NC(=O)N[C@@H]2CC[C@@H](CCn3cc(-c4ccccn4)nn3)O[C@H]2CO)cc1 the results were PAX8 reporter -5.
C[C@@H]1CN([C@H](C)CO)C(=O)c2cc(C3=CCCC3)cnc2O[C@@H]1CN(C)C(=O)C1CCOCC1 was read as PAX8 reporter -13.
For C[C@H]1CCCCO[C@H](CN(C)Cc2ccc(C(=O)O)cc2)[C@@H](C)CN([C@@H](C)CO)C(=O)c2cc(N(C)C)ccc2O1 the results were PAX8 reporter -12.
`CN1C(=O)c2cc(NC(=O)c3cnccn3)ccc2OC[C@H]2O[C@H](CC(=O)NC3CCC3)CC[C@@H]21` gave PAX8 reporter 14.
COC(=O)c1cc(S(=O)(=O)n2nc(C)c(Br)c2C)c(Cl)cc1Cl was read as Shn3 3UTR inh 10, HIF-2a block 37, EBV LMP1 NFkB 3, Peg3 prom inh 87* and TRPM1 prom inh 4.
COCc1c(C(=O)Nc2cccc(S(=O)(=O)N3CCCCC3)c2)oc2ccccc12 was read as Shn3 3UTR inh 86*, HIF-2a block -12, EBV LMP1 NFkB 2, Peg3 prom inh 22 and TRPM1 prom inh 3.
Screening COc1ccc(S(=O)(=O)N2CCN(C(=O)c3cc(-c4ccc(Br)cc4)n[nH]3)CC2)cc1OC returned Shn3 3UTR inh 91*, PAX8 reporter 51, HIF-2a block 15, EBV LMP1 NFkB 18, Peg3 prom inh 35 and TRPM1 prom inh 22.
Screening N#Cc1nccnc1S(=O)(=O)c1cccs1 returned PAX8 reporter 102*.
`O=C(C[C@H]1C[C@@H]2c3cc(NS(=O)(=O)c4ccc(F)cc4)ccc3O[C@@H]2[C@@H](CO)O1)NCc1ccc(Oc2ccccc2)cc1` gave PAX8 reporter 101*.
`C/C=C/c1ccccc1[C@H]1[C@@H](CO)N(S(=O)(=O)c2cccc(F)c2)[C@H]1C#N` gave PAX8 reporter -12.
